Assay results reported in PubChem BioAssay AID1117319 (Southern Research Institute, 2015).
Values joined by “and” are separate entries in the source; they are usually repeats but may differ in a detail not shown here. Equal values may be shown once. About 1,500 (0.58%) of roughly 260,000 compounds were called active. Another 5% or so got no clear call; they are omitted.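 Rule for the calls: active = inhibition above a set limit at one or more doses, reproduced on every date tested; inconclusive = results disagree between test dates, or hit never tested in dose response; inactive = the rest.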 Not all results are given here. Measured potencies and affinities stand elsewhere.

Molecular target: Virion infectivity factor (Human immunodeficiency virus type 1 group M subtype B (isolate BH10)) + Virion infectivity factor (Human immunodeficiency virus type 1 group M subtype B (isolate BRU/LAI)) + Virion infectivity factor (Human immunodeficiency virus type 1 group M subtype B (isolate PCV12)) + Virion infectivity factor (Human immunodeficiency virus type 1 group M subtype B (isolate HXB2)) + DNA dC->dU-editing enzyme APOBEC-3G (Homo sapiens) (UniProt P69720+P69721+P69722+P69723+Q9HC16)
Assay: inhibitors of Vif binding to APOBEC3G peptide, primary screen, biochemical, TR-FRET, GST-Vif 1-94, biotin-A3G peptide, dose response retest (AID 1117319);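 note: Vif residues 1-94 fused to GST binding biotinylated APOBEC3G peptide 110-148; 0% = full assay without inhibitor and 100% = GST in place of GST-Vif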
Details: active compounds read high

inhibition, inactive:
O=C(Nc1ccccc1N1CCOCC1)c1ccc(Br)o1 7.09%
CN1CCN(c2ccccc2NC(=O)c2ccc(Br)o2)CC1 0.41%
O=C(O)c1cc(-c2ccc(N3CCOCC3)cc2)nn1-c1ccc(F)cc1 18.4%
Cn1cnc(S(=O)(=O)N2CCc3ccccc32)c1 3.79%
c1cc2c3c(cccc3c1)NC1(CCCC1)N2 2.08%
c1cc2c3c(cccc3c1)NC1(CCCCC1)N2 10.4%
Cc1cc(=O)[nH]c(SCCCOc2ccc3c(c2)CCC3)n1 -0.15%
CC(C)n1nnnc1SCC(=O)NCc1ccco1 20%
CCn1c(SCC(=O)NC(=O)NCc2ccco2)nnc1-c1cccs1 -5.61%
Cn1c(SCC(=O)NCc2ccco2)nnc1-c1cccs1 -8.22%
CCn1nnnc1SCC(=O)NCc1ccco1 21.2%
Clc1ccccc1Cc1noc(CN2CCCCC2c2ccccn2)n1 (stereo not drawn) 2.88%
COc1cccc(OCc2nnc(SCC(=O)N3c4ccccc4Sc4ccc(Cl)cc43)o2)c1 8.84%
O=C(CN(C(=O)Cn1nnc(-c2ccc(F)cc2)n1)c1cnc2ccccc2c1)NCC1CCCO1 (stereo not drawn) -11.4%
Cc1cc(C)n2nc(-c3ccsc3-n3c(C)ccc3C)cc2n1 16.4%
Cc1cc(=O)n2[nH]c(-c3sccc3-n3c(C)ccc3C)cc2n1 -3.07%
O=C(c1ccccc1)c1n[nH]c(-c2ccccc2)cc1=O 0.47%
CCOC(=O)N1CCC(NC(=O)c2cnn3cccnc23)CC1 -2.64%
O=C(O)CCCC(=O)Nc1c(F)c(F)c(F)c(F)c1F 3.4%
O=C(CCSCCC(=O)Nc1c(F)c(F)c(F)c(F)c1F)Nc1c(F)c(F)c(F)c(F)c1F -9.21%
CN(C)c1nc(NNC(=O)c2ccccc2)nc(N(C)C)n1 -5.34%
C=CCn1c(SCC(=O)Nc2cc(C)on2)nc2sc(C)c(C)c2c1=O -2.76%
C=CCn1c(SCC(=O)c2cccs2)nc2sc(C)c(C)c2c1=O -46.6%
CCN(CC(=O)Nc1c(F)cccc1F)C(=O)c1ccc2c(c1)S(=O)(=O)N=C1CCCCCN12 -6.51%
O=C(/C=C/c1ccc(O)c(O)c1)c1ccccc1O 13.2%
COc1cc(/C=C/C(=O)OCC(=O)NCC2CCCCC2)ccc1O -4.25%
O=C(CCOc1ccccc1)Nc1ccc([N+](=O)[O-])cc1 5.33%
CCOc1ccc(NC(=O)CN(C)C(=O)c2cc(-c3ccco3)nc3ccccc23)cc1OCC -2.81%
COc1ccc(NC(=O)c2cc(C)nc3ccccc23)cc1S(=O)(=O)N1CCOCC1 -2.24%
Cc1ccc(NC(=O)CN(C)C(=O)c2cc(-c3ccco3)nc3ccccc23)cc1 55.7%
COc1ccc(NC(=O)CN(C)C(=O)c2cc(-c3ccc(Cl)cc3)nc3ccccc23)cc1 2.66%
Cc1ccc(NC(=O)c2cc(-c3ccco3)nc3ccccc23)cc1S(=O)(=O)N1CCOCC1 32.6%
COc1cccc(NC(=O)CN(C)C(=O)c2cc(-c3ccco3)nc3ccccc23)c1 23.7%
CN(CC(=O)Nc1cccc(F)c1)C(=O)c1cc(-c2ccccc2)nc2ccccc12 -4.43%
COc1ccc(NC(=O)CN(C)C(=O)c2cc(-c3ccc(OC)cc3)nc3ccccc23)cc1 -5.94%
CC(=O)c1cccc(N/C=C\c2nnnn2-c2ccc(F)cc2)c1 -15.5%
CCOC(=O)c1ccc(-c2c(C)cc3oc(=O)cc(-c4ccccc4)c3c2C)cc1 -7.8%
CN(C)c1ccc(C=c2c3ccccc3n3c2c2c([n+]3C)CCCC2)cc1 26.6%
CN(C)c1ccc(C=O)c(Oc2ccccc2)c1 -6.28%
COc1ccc(C(=O)c2ccc(N(C)C)cc2)c2ccccc12 -5.09%
CCN(CC)CC(O)Cn1c(C)c(-c2ccccc2)c2cc([N+](=O)[O-])ccc21 (stereo not drawn) -3.66%
CC1=NN(c2cccc(F)c2)C(=O)/C1=C/c1ccc(N(C)C)cc1 7.52%
O=[N+]([O-])c1ccc2c(c1)c(-c1ccccc1)nc1nncn12 1.68%
Cc1cccc(C)c1NC(=O)C1CCCN(CCCc2ccccc2)C1 (stereo not drawn) 3.24%
COC(=O)c1ccc(CNC(=O)c2ccc(NS(=O)(=O)c3ccc4[nH]c(=O)[nH]c4c3)cc2)cc1 -7.35%
CCOc1ccc(NC(=O)/C(C=Nc2ccccc2)=C(\C)O)cc1 -3.41%
CCCc1nc(SCC(=O)N2CCCC2)c2ccccc2n1 -0.12%
CC(C)(C)OC(=O)N(CCc1ccccc1)Cc1ccccc1OCc1cccc(NC(=O)C2CCCC2)c1 1.13%
CN(C)CCCNC(=O)C[C@H]1C[C@H](C(=O)N2CCCCC2)[C@@]2(CCc3ccccc3)c3[nH]c4ccc(Cl)cc4c3CCN2C1=O 3.82%
Cc1ccc(N=CC2=C(O)CC(c3ccco3)CC2=O)cc1 (stereo not drawn) 14.7%
CCc1ccc(N=CC2=C(O)CC(c3ccco3)CC2=O)cc1 (stereo not drawn) -1.68%
O=C1CC(c2ccco2)CC(O)=C1C=Nc1ccccc1-c1ccccc1 (stereo not drawn) 18.4%
O=C1CC(c2ccco2)CC(O)=C1C=NCCN1CCN(C(=O)Nc2ccc(Cl)cc2)CC1 (stereo not drawn) -5.15%
Cc1[nH]nc(N=CC2=C(O)CC(c3ccco3)CC2=O)c1-c1ccc(Cl)cc1 (stereo not drawn) 8.53%
O=C1CC(c2ccco2)CC(O)=C1C=NCCN1CCNCC1 (stereo not drawn) 31.7%
CC(C)C(=O)N1CCN(CCN=CC2=C(O)CC(c3ccco3)CC2=O)CC1 (stereo not drawn) -5.81% and 11.7%
O=C1CC(c2ccccc2)CC(O)=C1C=Nc1ccccc1Cl (stereo not drawn) -5.59%
COc1cccc(NC(=O)CC(C)=O)c1 3.45%
